Data taken from PubChem BioAssay (NCI).
This is part of a sample that, as a whole, favours compounds with a hit. Of some 83,000 tested, about 20% had one in any assay.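 For each line, cells grew in 96-well plates with the test compound present at a single concentration for 48 hours.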 Calls of active or inactive are those of the source. Rule for the calls: active = growth percent below 10; inactive = the rest.

Experiments:
Test in all cases: NCI-60 one-dose screen, 48 h (100 = growth as untreated, 0 = no growth, -100 = all killed)
DU-145 prostate = conditions: 10 µM unless noted
K-562 leukemia = conditions: 10 µM unless noted
MALME-3M melanoma = conditions: 10 µM unless noted
MDA-MB-231 breast = conditions: 10 µM unless noted
RXF 393 renal = conditions: 10 µM unless noted
SF-268 CNS = conditions: 10 µM unless noted
SF-295 CNS = conditions: 10 µM unless noted
SF-539 CNS = conditions: 10 µM unless noted
UACC-257 melanoma = conditions: 10 µM unless noted
M14 melanoma = conditions: 10 µM unless noted
HCT-15 colon = conditions: 10 µM unless noted
HT29 colon = conditions: 10 µM unless noted
SNB-75 CNS = conditions: 10 µM unless noted
U251 CNS = conditions: 10 µM unless noted
PC-3 prostate = conditions: 10 µM unless noted
SK-MEL-5 melanoma = conditions: 10 µM unless noted
UACC-62 melanoma = conditions: 10 µM unless noted
SK-MEL-28 melanoma = conditions: 10 µM unless noted
LOX IMVI melanoma = conditions: 10 µM
SNB-19 CNS = conditions: 10 µM unless noted

Measured: growth

CC(=O)OC[C@@]1(C)C2CC[C@]3(C)C(CC=C4C5CC(C)(C)CC[C@]5(C(=O)Nc5cccc(C)c5)CC[C@]43C)[C@@]2(C)C[C@@H](OC(C)=O)[C@@H]1OC(C)=O (some centres not stated)
inactive: DU-145 prostate 48.3% | K-562 leukemia 21.5% | MALME-3M melanoma 61.3% | MDA-MB-231 breast 67.7% | RXF 393 renal 85.4% | SF-268 CNS 56.2% | SF-295 CNS 27.4% | SF-539 CNS 42% | UACC-257 melanoma 24.7% | M14 melanoma 49.8% | HCT-15 colon 30.9% | HT29 colon 25.5% | SNB-75 CNS 67.9% | U251 CNS 40.6% | PC-3 prostate 29.4% | UACC-62 melanoma 45.4% | SK-MEL-28 melanoma 62.3%
active: SK-MEL-5 melanoma 3.77%

CCCCSc1nc(NCCc2c[nH]c3ccccc23)c(C#N)c(-c2ccccc2)n1
active: K-562 leukemia 8.19% | RXF 393 renal -8.31% | HT29 colon 1.16% | U251 CNS 8.25% | LOX IMVI melanoma -34%
inactive: DU-145 prostate 54% | MALME-3M melanoma 86.9% | MDA-MB-231 breast 18.3% | SF-268 CNS 39.9% | SF-295 CNS 48.4% | SF-539 CNS 46.6% | UACC-257 melanoma 81.4% | M14 melanoma 60.1% | HCT-15 colon 16.8% | SNB-75 CNS 70.7% | PC-3 prostate 13.2% | SK-MEL-5 melanoma 17.2% | UACC-62 melanoma 72% | SK-MEL-28 melanoma 81.1%

CCCCCCCCOc1cccc(S(=O)(=O)Nc2ccc(C)cc2C(=O)O)c1
inactive: DU-145 prostate 102% | K-562 leukemia 83.8% | MALME-3M melanoma 96% | MDA-MB-231 breast 105% | RXF 393 renal 107% | SF-268 CNS 99.2% | SF-295 CNS 90% | SF-539 CNS 97.6% | UACC-257 melanoma 96.7% | M14 melanoma 100% | HCT-15 colon 92.4% | HT29 colon 110% | SNB-75 CNS 94.9% | U251 CNS 91.5% | PC-3 prostate 88.2% | SK-MEL-5 melanoma 89.1% | UACC-62 melanoma 85.4% | SK-MEL-28 melanoma 106%

O=c1onc(-c2cc3ccccc3nc2Cl)n1-c1cccc2ccccc12
inactive: DU-145 prostate 80.7% | K-562 leukemia 17.6% | MALME-3M melanoma 55.3% | MDA-MB-231 breast 29.7% | RXF 393 renal 43.5% | SF-268 CNS 73.8% | SF-295 CNS 15.5% | SF-539 CNS 52.6% | UACC-257 melanoma 70.7% | M14 melanoma 38.3% | HCT-15 colon 21.6% | HT29 colon 39.6% | U251 CNS 54.8% | PC-3 prostate 40.4% | UACC-62 melanoma 29.9% | SK-MEL-28 melanoma 55.9%
active: SNB-75 CNS 8% | SK-MEL-5 melanoma 3.23%

COc1c(F)ccc(C(=O)Nc2ccc3nc(NC(=O)C4CCCN(S(=O)(=O)c5cccc(C(F)(F)F)c5)C4)sc3c2)c1F (configuration not stated)
inactive: DU-145 prostate 91.1% | K-562 leukemia 62.3% | MALME-3M melanoma 94.7% | MDA-MB-231 breast 85% | SF-268 CNS 65% | SF-295 CNS 79.8% | SF-539 CNS 70.1% | UACC-257 melanoma 89.9% | M14 melanoma 87.5% | HCT-15 colon 69.1% | HT29 colon 83.2% | SNB-19 CNS 72.6% | U251 CNS 69.8% | PC-3 prostate 50.3% | SK-MEL-5 melanoma 89.3% | UACC-62 melanoma 83.3% | LOX IMVI melanoma 86.5% | SK-MEL-28 melanoma 98.2%
active: RXF 393 renal -9.56%

CN(C)c1ccnc(CNCCSC2(c3ccc(C(F)(F)F)cc3)c3ccccc3CCc3ccccc32)c1
active: DU-145 prostate -3.51% | K-562 leukemia -16.3% | MALME-3M melanoma -91.8% | MDA-MB-231 breast -54.6% | RXF 393 renal -88.3% | SF-295 CNS -96.9% | SF-539 CNS -97.6% | UACC-257 melanoma -59.8% | M14 melanoma -75.6% | HCT-15 colon -82.8% | HT29 colon -65.9% | SNB-75 CNS -2.6% | U251 CNS -94.9% | PC-3 prostate -35.3% | SK-MEL-5 melanoma -99.6% | UACC-62 melanoma -5.98% | SK-MEL-28 melanoma -81.7%
inactive: SF-268 CNS 14.1%

CCN(CC)c1ccnc(CNCCSC(c2ccccc2)(c2ccccc2)c2ccc(OC)cc2)c1
active: DU-145 prostate -25.3% | K-562 leukemia -23.6% | MALME-3M melanoma -92.5% | MDA-MB-231 breast -45.5% | RXF 393 renal -26% | SF-268 CNS 4.54% | SF-295 CNS -93.7% | SF-539 CNS -95.8% | UACC-257 melanoma -45.3% | M14 melanoma -74.7% | HCT-15 colon -58.2% | HT29 colon -63.1% | SNB-75 CNS 3.35% | U251 CNS -80.3% | PC-3 prostate -36% | SK-MEL-5 melanoma -99.9% | SK-MEL-28 melanoma -48.5%

NS(=O)(=O)c1ccc(NNC(=O)CCC(=O)c2ccccc2)cc1
inactive: DU-145 prostate 114% | K-562 leukemia 71.6% | MALME-3M melanoma 107% | MDA-MB-231 breast 99.3% | RXF 393 renal 119% | SF-268 CNS 95.8% | SF-295 CNS 99.4% | SF-539 CNS 103% | UACC-257 melanoma 103% | M14 melanoma 104% | HCT-15 colon 104% | HT29 colon 104% | SNB-75 CNS 91.9% | U251 CNS 101% | PC-3 prostate 97.6% | SK-MEL-5 melanoma 99.1% | UACC-62 melanoma 99.9% | SK-MEL-28 melanoma 112%

CC(C)c1sc(NC(=O)c2cc(NC(=O)c3cc(NC(=O)c4nccn4C)cn3C)cn2C)nc1C(=O)NCCCN(C)C
inactive: DU-145 prostate 91.7% | K-562 leukemia 30.8% | MALME-3M melanoma 65% | MDA-MB-231 breast 85.5% | RXF 393 renal 76.6% | SF-268 CNS 57.9% | SF-295 CNS 100% | SF-539 CNS 76.9% | UACC-257 melanoma 82.3% | M14 melanoma 94.3% | HCT-15 colon 104% | HT29 colon 90.7% | SNB-19 CNS 48.1% | U251 CNS 30.2% | PC-3 prostate 46% | SK-MEL-5 melanoma 73.5% | UACC-62 melanoma 66.3% | LOX IMVI melanoma 29.8% | SK-MEL-28 melanoma 99%

CCCSc1nc(Nc2ccc(S(N)(=O)=O)cc2)c(C#N)c(-c2cc(OC)c(OC)c(OC)c2)n1
inactive: DU-145 prostate 26.2% | MDA-MB-231 breast 43.9% | SF-268 CNS 45.2% | SF-295 CNS 14.1% | SF-539 CNS 37% | UACC-257 melanoma 42% | M14 melanoma 18.3% | HCT-15 colon 15.3% | HT29 colon 16.6% | SNB-19 CNS 43.8% | U251 CNS 27.4% | PC-3 prostate 12.6% | UACC-62 melanoma 21% | SK-MEL-28 melanoma 35.8%
active: K-562 leukemia 2.89% | MALME-3M melanoma -2.83% | RXF 393 renal -2.49% | SK-MEL-5 melanoma 6.41% | LOX IMVI melanoma 5.09%

C=C1CCC2C3(C)COC(c4ccccc4)OC3CCC2(C)C1CC(NCc1ccccc1)C1=CCOC1=O (configuration not stated)
inactive: DU-145 prostate 98.7% | K-562 leukemia 58.8% | MALME-3M melanoma 92.4% | MDA-MB-231 breast 71.5% | RXF 393 renal 78.5% | SF-268 CNS 82.4% | SF-295 CNS 72% | SF-539 CNS 89.2% | UACC-257 melanoma 71.7% | M14 melanoma 76% | HCT-15 colon 87.1% | HT29 colon 73.5% | SNB-19 CNS 73.6% | U251 CNS 77.3% | PC-3 prostate 31.6% | SK-MEL-5 melanoma 69.9% | UACC-62 melanoma 70.1% | LOX IMVI melanoma 74.3% | SK-MEL-28 melanoma 94.2%

NS(=O)(=O)c1ccc(CCNC(=O)CSc2ccc(-c3ccc(Br)cc3)nn2)cc1
inactive: DU-145 prostate 71.1% | K-562 leukemia 36% | MALME-3M melanoma 75.9% | MDA-MB-231 breast 85.2% | RXF 393 renal 87.7% | SF-268 CNS 72.5% | SF-295 CNS 59.9% | SF-539 CNS 79.2% | UACC-257 melanoma 38.5% | M14 melanoma 77% | HCT-15 colon 97.4% | HT29 colon 82.6% | SNB-19 CNS 61.5% | U251 CNS 76% | PC-3 prostate 74% | SK-MEL-5 melanoma 28.4% | UACC-62 melanoma 66.8% | LOX IMVI melanoma 59.8% | SK-MEL-28 melanoma 78.1%

CCCSc1nc(Nc2ccc(S(N)(=O)=O)cc2)c(C#N)c(-c2ccc(Cl)cc2)n1
inactive: DU-145 prostate 58.7% | SF-268 CNS 66% | UACC-257 melanoma 54.8% | M14 melanoma 18.8% | HCT-15 colon 21.7% | HT29 colon 33.6% | SNB-19 CNS 28.2% | PC-3 prostate 64.3% | SK-MEL-5 melanoma 55.9% | UACC-62 melanoma 31.1% | SK-MEL-28 melanoma 73.8%
active: K-562 leukemia 7.3% | MALME-3M melanoma -4.55% | MDA-MB-231 breast -55.6% | RXF 393 renal -43.4% | SF-295 CNS 1.43% | SF-539 CNS -4.39% | U251 CNS -14.8% | LOX IMVI melanoma -96.3%

Cn1cc(-c2cc(N)n3nc(-c4c[nH]c5ccccc45)cc3n2)c2cccnc21
inactive: DU-145 prostate 38.2% | RXF 393 renal 29.6% | SF-268 CNS 81.6% | UACC-257 melanoma 92.3% | SNB-19 CNS 59.9% | U251 CNS 20% | SK-MEL-5 melanoma 23.1%
active: K-562 leukemia 6.08% | MALME-3M melanoma -27.3% | MDA-MB-231 breast -9.34% | SF-295 CNS -4.84% | SF-539 CNS -81.5% | M14 melanoma -48.1% | HCT-15 colon -10.2% | HT29 colon -38.1% | PC-3 prostate 5.88% | UACC-62 melanoma -84% | LOX IMVI melanoma -85.8% | SK-MEL-28 melanoma -81.6%

COc1ccc(NC(=O)Nc2ccc(OCc3ccc(F)cc3)cc2)cc1
inactive: DU-145 prostate 88.5% | K-562 leukemia 82.6% | MALME-3M melanoma 62.3% | MDA-MB-231 breast 53.5% | RXF 393 renal 35% | SF-268 CNS 61.3% | SF-295 CNS 102% | UACC-257 melanoma 85.9% | M14 melanoma 77% | HCT-15 colon 91.1% | HT29 colon 92.3% | SNB-19 CNS 46.9% | U251 CNS 34.8% | PC-3 prostate 79.7% | SK-MEL-5 melanoma 76.6% | UACC-62 melanoma 82.6% | LOX IMVI melanoma 26.6% | SK-MEL-28 melanoma 75.5%
active: SF-539 CNS 0.894%

CCOC(=O)c1ccc(Nc2nc(NN)nc(-c3ccc(F)cc3)c2C#N)cc1
inactive: DU-145 prostate 113% | K-562 leukemia 32.2% | MALME-3M melanoma 98.5% | MDA-MB-231 breast 76.7% | RXF 393 renal 142% | SF-268 CNS 109% | SF-295 CNS 97.8% | SF-539 CNS 104% | UACC-257 melanoma 103% | M14 melanoma 98% | HCT-15 colon 109% | HT29 colon 97.6% | SNB-19 CNS 100% | U251 CNS 115% | PC-3 prostate 103% | SK-MEL-5 melanoma 102% | UACC-62 melanoma 91.3% | LOX IMVI melanoma 112% | SK-MEL-28 melanoma 109%
